Results as given in PubChem BioAssay (NCATS).
Values joined by “and” are separate entries in the source; they are usually repeats but may differ in a detail not shown here. Equal values may be shown once. Results filed as inconclusive are left out. Active and inactive are the calls of the source. Calls come from the whole dose curve; as a rule, active = well fitted inhibition curve with a large enough effect in the main read-out, with a control signal flat (not every such curve was filed as active); inconclusive = small, poorly fitted or top-dose-only effect, or effect the other way, or a change in a side signal; inactive = no such curve, though single readings can be large or run the other way.

test: Nrf2 qHTS screen for inhibitors: Validation (AID 493153); conditions: A549 ARE-Fluc reporter, 18-24 h; viability change: measured here: cytotoxicity max response; luciferase luminescence, at 46.1 µM (top of the series); activity change, negative = inhibition: at the top concentration;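 for activity change, negative = inhibition: A549 cells with ARE-driven firefly luciferase reporter reporting Nrf2 activity; % of control where 0% means no effect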
Text: NIH Molecular Libraries Probe Production Network [MLPCN] NIH Chemical Genomics Center [NCGC] MLPCN Grant: R03-MH092170-01 Assay Provider: Shyam Biswal, Johns Hopkins University Assay Overview: Nrf2 is a transcription factor that maintains cellular redox homoestasis and protects cells from xenobiotics. Nrf2 binds to the antioxidant response element (ARE) to induce gene expression of a broad spectrum of genes that encode for antioxidants. […] Finding a small molecule that act as an inhibitor of Nrf2 function would represent a novel therapeutic target that could lead to improvement in survival of patients undergoing chemo- and/or radio- therapy. 1. Shibata, T., et al., Genetic Alteration of Keap1 Confers Constitutive Nrf2 Activation and Resistance to Chemotherapy in Gallbladder Cancer. Gastroenterology, 2008. 2. Sjoblom, T., et al., The consensus coding sequences of human breast and colorectal cancers. Science, 2006. 314(5797): p. 268-74.
Assay Protocol Summary: A concentration-response assay was performed with A549 ARE_Fluc cells which are suspended in 5% FBS OPTI-MEM. Five uL were dispensed into 1536-well white TC-treated plate using the Kalypsys dispenser to achieve a density of 5000 cells/well in all columns except column 1. The plate is incubated at 37deg C at 5% CO2 for 2 hours before 23 nL of compounds are added with the Kalypsys pin tool equipped with a 1,536-pin array containing 10-nL slotted pins (FP1S10, 0.457-mm diameter, 50.8 mm long; V&P Scientific). The control compounds Budesonide and Staurosporine are both added at a concentration of 2mM and Budesonide is also added as a 1:10 titration, starting at 200uM, to achieve dose-response. After an 18-24 hour incubation at 37deg C at 5% CO2, 5ul of medium is added to column 1. Afterwards 1ul of 5x of CellTiter-Fluor (Promega) is added to every well. The plate is then incubated at 37deg C at 5% CO2 for 30 minutes before they are read on the ViewLux (Perkin Elmer) for a fluorescent read Ex=405(10)/Em=525(10) for a 3 second exposure, 2x binning, and high gain. Then 3 uL of 3x BugLite is dispensed into all wells and the plate is incubated at ambient room temperature for 15 minutes. Afterwards another ViewLux read is performed using the clear filter to get a luminescent read with the settings of 40 second exposure, 2x binning, and high gain. Cytotoxicity is assessed through the first fluorescent read and then biochemical activity against Nrf2 is measured in the luminescent read.

SMILES	activity change, negative = inhibition	viability change	outcome
CN=C(NC#N)NCCSCc1nc[nH]c1C	24.9% (inactive)	0.983%	–
CN1C(=O)CCS(=O)(=O)C1c1ccc(Cl)cc1 (stereo not drawn)	2.5% (inactive)	-1.88%	–
CC(C)c1cccc(C(C)C)c1O	0.684% (inactive)	0.059%	–
NCCc1ccc(O)cc1	8% (inactive)	-8.88%	–
O=P1(N(CCCl)CCCl)NCCCO1 (stereo not drawn)	-1.38% (inactive)	-1.15%	–
Cc1ncsc1CCCl	4.86% (inactive)	6.84%	–
O=c1[nH]oc2c1CCNC2	9.59% (inactive)	-2.38%	–
CC(C)N(CCC(C(N)=O)(c1ccccc1)c1ccccn1)C(C)C (stereo not drawn)	–	0% and 10.1%	inactive
CC(C)(C)NCC(O)c1ccccc1Cl (stereo not drawn)	-9.87% (inactive)	0.543%	–
CCCCC/C=C\C/C=C\C/C=C\C/C=C\CCCC(=O)NCC(=O)O	5.92% (inactive)	2.11%	–
COc1ccc2c(c1OC)C(=O)O[C@H]2[C@@H]1c2cc3c(cc2CCN1C)OCO3	6.91% (inactive)	5.02%	–
CCC1(c2ccc(N)cc2)CCC(=O)NC1=O (stereo not drawn)	-1.57% (inactive)	1.18%	–
CC(NC(C)(C)C)C(=O)c1cccc(Cl)c1 (stereo not drawn)	-1.81% (inactive)	5.02%	–
C=C(C)[C@H]1CN[C@H](C(=O)O)[C@H]1CC(=O)O	5.89% (inactive)	1.68%	–
